Structures are written as SMILES. About 83,000 compounds went through this panel and 20% of them were active in at least one assay; those are over-represented in the sample as a whole.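 Cells were grown in 96-well plates and exposed to the test compound at a single concentration for 48 hours; results are reported as percent growth, with values below 10 considered active.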 The source made the active and inactive calls.

The test system of the first test is OVCAR-3 ovarian. Kind of test: NCI-60 one-dose screen, 48 h (100 = growth as untreated, 0 = no growth, -100 = all killed). The following applies: 10 µM unless noted.
Regarding `CCCc1n(Cc2ccc3ccccc3c2)cc[n+]1Cc1ccc2ccccc2c1`, the growth was -55.6% (active).

As to `COC(=O)[C@H](Cc1cnc[nH]1)NC(=O)[C@@H](NC(=O)Nc1cc(C(F)(F)F)cc(C(F)(F)F)c1)C(C)C`, the growth is -100% [100 µM] (active).

As to `COc1cnc2c(c1)C(=O)c1c-2n(CCCN2CCNCC2)c(=O)c2cc(F)ccc12`, the growth is 2.67% (active).

On to `O=C(/C=C/c1cccc(Nc2ccnc3cc(Cl)ccc23)c1)c1ccc(Cl)cc1`, for which the growth was 56.8% (inactive).

For the compound `Cc1ccc(/C=C(/C#N)n2nnc3ncccc32)cc1`, the growth was -15% (active).

Turning to `O=C1C=CC(=O)N1c1ccccn1`, the growth was 119% (inactive).

On to `CN1C(=O)C(C2=NN(C=O)C(c3ccc(F)cc3)C2)C(=O)N(C)C1=O` (stereo not given), for which the growth is 99.9% (inactive).

Turning to `COc1ccc(C(=O)/C=C/c2cccc(Nc3ccnc4cc(Cl)ccc34)c2)cc1`, the growth was 23.9% (inactive).

With `O=C(/C=C/c1ccc(C(F)(F)F)cc1)c1ccc(Nc2nc(NCCO)nc(NCCO)n2)cc1`, the growth is 25.8% (inactive).

For `O[N+]1=CC=CCC1=S.On1ccccc1=S.[Zn]`, the growth is -97.4% (active).

Consider `Cn1c(=O)c2[nH]c(=S)n(Cc3ccccc3)c2n(C)c1=O`, for which the growth is 104% (inactive).

For the compound `COc1ccc(Oc2ccccc2NC(=O)CNC(=O)c2cccc3ccccc23)cc1`, the growth was -16.6% [5 µM] (active).

As to `CNc1nc(NC2CCCC2)nc(Sc2ccc(OC)cc2)n1`, the growth is -25.5% [100 µM] (active).

As for `COc1cc(C2=NN(C=O)C(c3cccc(Nc4ccnc5cc(Cl)ccc45)c3)C2)cc(OC)c1OC` (stereo not given), the growth was 85.2% (inactive).

Regarding `CCOC(=O)/C=C1/SC(=Nc2ccc(C#N)cc2)N(Cc2ccco2)C1=O`, the growth is 17.9% (inactive).

Turning to `O=C(NCCNC(=O)Oc1cccc2ccccc12)Oc1cccc2ccccc12`, the growth was 86.5% (inactive).

In the case of `Oc1ccc(/C=N/Nc2nc3ccccc3s2)c(O)c1`, the growth was 18.6% (inactive).

Take `Nc1nc(SCc2cccnc2)c2ncn(C3OC(CO)C(O)C3O)c2n1` (stereo not given): the growth is 99.9% (inactive).

In the case of `Cc1sc2nc(N3CCCCC3)[nH]c(=O)c2c1C`, the growth was 113% (inactive).

A further test has as its system HS 578T breast. The test is described as above. The note with it: 10 µM unless noted.
Take `CC(=O)OCC(=O)[C@@]1(O)CC[C@H]2[C@@H]3CCC4=CC(=O)CC[C@]4(C)[C@@]3(F)[C@@H](O)C[C@@]21C`: the growth is 112% (inactive).

For `COc1ccccc1-n1c(-c2ccc(O)cc2C)cn2c3c(=O)[nH]c(=O)n(C)c3nc12`, the growth was 50.2% (inactive).

Turning to `Nc1nc(Nc2ccccc2SSc2ccccc2Nc2nc(N)nc(-c3cccc(Cl)c3)n2)nc(-c2cccc(Cl)c2)n1`, the growth is 105% (inactive).

For `CC1C(=O)NC2=Nc3ccccc3C(=O)NN21` (stereo not given), the growth was 108% (inactive).

`CC1c2ccccc2-c2ccccc2N1C` (stereo not given): the growth is 112% (inactive).

Consider `O=C(N/N=C/c1ccc(Cl)cc1Cl)c1ccccc1Nc1cccc(C(F)(F)F)c1`, for which the growth is 49.3% (inactive).

Consider `Nc1c(C(=O)Nc2cccc(Cl)c2)sc2nc3c(cc12)C(O)CCC3` (stereo not given), for which the growth was 24.5% (inactive).

For the compound `c1ccc(COc2ccc(Nc3ncnc4c3cnn4-c3ccccc3)cc2)cc1`, the growth is 109% (inactive).

In the case of `COc1cc(/C=C/C(=O)c2c(C)n([O-])c3ccc(Cl)cc3[n+]2=O)cc(OC)c1OC`, the growth is 70.5% (inactive).

Consider `CN[C@@H]1C(OC2[C@H](O[C@H]3[C@H](O)[C@@H](O)[C@H](N=C(N)N)[C@@H](O)[C@@H]3N=C(N)N)OC(C)[C@]2(O)CO)OC(CO)C(O)C1O` (stereo not given in full), for which the growth is 112% (inactive).

Consider `COc1ccc(OC)c(CCn2cncc2-c2c[nH]c3cc(Br)ccc23)c1`, for which the growth is 59.8% (inactive).

In the case of `COc1cnc2c(c1)C(=O)c1c-2n(CCCN2CCCC2)c(=O)c2cc(F)ccc12`, the growth is 23.8% (inactive).

Take `N#Cc1c(-c2ccccc2)cc(-c2ccccc2)n(CCCCC(=O)O)c1=O`: the growth is 101% (inactive).

As for `C=C1CC[C@@H]2[C@](C)(COC(C)=O)[C@H](OC(C)=O)CC[C@@]2(C)[C@@H]1CC(NCc1ccccc1)C1=CCOC1=O` (stereo not given in full), the growth is 86.4% (inactive).

As to `O=CN1N=C(c2ccc(Nc3ccnc4cc(Cl)ccc34)cc2)CC1c1ccc(Cl)cc1` (stereo not given), the growth is 28.1% (inactive).

For `Cc1ccc(N/N=C(/C(=O)c2ccc(Cl)cc2)c2nc(C)cc(=O)[nH]2)cc1`, the growth was 99.9% (inactive).

The next test has as its system NCI/ADR-RES ovarian. The test is described as above. The note with it: 10 µM unless noted.
Consider `CCCc1n(Cc2ccc3ccccc3c2)cc[n+]1Cc1ccc2ccccc2c1`, for which the growth is 89.2% (inactive).

For `CC(=O)OCC(=O)[C@@]1(O)CC[C@H]2[C@@H]3CCC4=CC(=O)CC[C@]4(C)[C@@]3(F)[C@@H](O)C[C@@]21C`, the growth is 89.6% (inactive).

In the case of `COC(=O)[C@H](Cc1cnc[nH]1)NC(=O)[C@@H](NC(=O)Nc1cc(C(F)(F)F)cc(C(F)(F)F)c1)C(C)C`, the growth was 73.9% [100 µM] (inactive).

With `COc1ccccc1-n1c(-c2ccc(O)cc2C)cn2c3c(=O)[nH]c(=O)n(C)c3nc12`, the growth was 108% (inactive).

Take `Nc1nc(Nc2ccccc2SSc2ccccc2Nc2nc(N)nc(-c3cccc(Cl)c3)n2)nc(-c2cccc(Cl)c2)n1`: the growth is 81.3% (inactive).

`COc1ccc2c(c1)C(=Nc1cc(OC)c(OC)c(OC)c1)C(=O)N2`: the growth was 103% (inactive).

`CC1C(=O)NC2=Nc3ccccc3C(=O)NN21` (stereo not given): the growth is 103% (inactive).

For the compound `CC1c2ccccc2-c2ccccc2N1C` (stereo not given), the growth is 108% (inactive).

`CCC(C)C1NC(=O)C(CCNCS(=O)(=O)O)NC(=O)C(NC(=O)C(CCNCS(=O)(=O)O)NC(=O)C(NC(=O)C(CCNCS(=O)(=O)O)NC(=O)CCCCC(C)C)C(C)O)CCNC(=O)C(C(C)O)NC(=O)C(CCNCS(=O)(=O)O)NC(=O)C(CCNCS(=O)(=O)O)NC(=O)C(C(C)CC)NC1=O` (stereo not given): the growth was 107% (inactive).

With `O=C(N/N=C/c1ccc(Cl)cc1Cl)c1ccccc1Nc1cccc(C(F)(F)F)c1`, the growth was 73.4% (inactive).

`COc1cnc2c(c1)C(=O)c1c-2n(CCCN2CCNCC2)c(=O)c2cc(F)ccc12`: the growth is 18.8% (inactive).

In the case of `O=C(/C=C/c1cccc(Nc2ccnc3cc(Cl)ccc23)c1)c1ccc(Cl)cc1`, the growth is 38.1% (inactive).

As for `Nc1c(C(=O)Nc2cccc(Cl)c2)sc2nc3c(cc12)C(O)CCC3` (stereo not given), the growth is 8.73% (active).

In the case of `Nc1nc(Nc2ccccc2SSc2ccccc2Nc2nc(N)nc(C(Cl)(Cl)Cl)n2)nc(C(Cl)(Cl)Cl)n1`, the growth was 48.9% (inactive).

For the compound `Cc1ccc(/C=C(/C#N)n2nnc3ncccc32)cc1`, the growth is 2.09% (active).

As to `O=C1C=CC(=O)N1c1ccccn1`, the growth is 106% (inactive).

Regarding `c1ccc(COc2ccc(Nc3ncnc4c3cnn4-c3ccccc3)cc2)cc1`, the growth was 107% (inactive).

Turning to `CN1C(=O)C(C2=NN(C=O)C(c3ccc(F)cc3)C2)C(=O)N(C)C1=O` (stereo not given), the growth was 99.2% (inactive).

Regarding `COc1ccc(C(=O)/C=C/c2cccc(Nc3ccnc4cc(Cl)ccc34)c2)cc1`, the growth was 21.3% (inactive).

As for `Cc1n(Cc2ccc3ccccc3c2)cc[n+]1Cc1ccc2ccccc2c1`, the growth is 92.7% (inactive).

As for `O=C(/C=C/c1ccc(C(F)(F)F)cc1)c1ccc(Nc2nc(NCCO)nc(NCCO)n2)cc1`, the growth is 90.1% (inactive).

For the compound `O[N+]1=CC=CCC1=S.On1ccccc1=S.[Zn]`, the growth is -46.8% (active).

Turning to `Cn1c(=O)c2[nH]c(=S)n(Cc3ccccc3)c2n(C)c1=O`, the growth is 99.2% (inactive).

Consider `COc1cc(/C=C/C(=O)c2c(C)n([O-])c3ccc(Cl)cc3[n+]2=O)cc(OC)c1OC`, for which the growth was 73.5% (inactive).

As for `COc1ccc(Oc2ccccc2NC(=O)CNC(=O)c2cccc3ccccc23)cc1`, the growth was 15.3% [5 µM] (inactive).

For the compound `CN[C@@H]1C(OC2[C@H](O[C@H]3[C@H](O)[C@@H](O)[C@H](N=C(N)N)[C@@H](O)[C@@H]3N=C(N)N)OC(C)[C@]2(O)CO)OC(CO)C(O)C1O` (stereo not given in full), the growth is 105% (inactive).

As for `CNc1nc(NC2CCCC2)nc(Sc2ccc(OC)cc2)n1`, the growth is 11.9% [100 µM] (inactive).

As to `COc1ccc(OC)c(CCn2cncc2-c2c[nH]c3cc(Br)ccc23)c1`, the growth is 19.4% (inactive).

For the compound `COc1cnc2c(c1)C(=O)c1c-2n(CCCN2CCCC2)c(=O)c2cc(F)ccc12`, the growth was -3.22% (active).

`COc1cc(C2=NN(C=O)C(c3cccc(Nc4ccnc5cc(Cl)ccc45)c3)C2)cc(OC)c1OC` (stereo not given): the growth was 65.5% (inactive).

Take `N#Cc1c(-c2ccccc2)cc(-c2ccccc2)n(CCCCC(=O)O)c1=O`: the growth is 80.5% (inactive).

For `CCOC(=O)/C=C1/SC(=Nc2ccc(C#N)cc2)N(Cc2ccco2)C1=O`, the growth was 40.9% (inactive).

As for `O=C(NCCNC(=O)Oc1cccc2ccccc12)Oc1cccc2ccccc12`, the growth is 95.8% (inactive).

As for `Oc1ccc(/C=N/Nc2nc3ccccc3s2)c(O)c1`, the growth is 17.7% (inactive).

Consider `C=C1CC[C@@H]2[C@](C)(COC(C)=O)[C@H](OC(C)=O)CC[C@@]2(C)[C@@H]1CC(NCc1ccccc1)C1=CCOC1=O` (stereo not given in full), for which the growth is 23.5% (inactive).

On to `Nc1nc(SCc2cccnc2)c2ncn(C3OC(CO)C(O)C3O)c2n1` (stereo not given), for which the growth is 102% (inactive).

On to `COc1ccc(C2=NN(C=O)C(c3cccc(Nc4ccnc5cc(Cl)ccc45)c3)C2)cc1` (stereo not given), for which the growth is 10.8% (inactive).

For `O=CN1N=C(c2ccc(Nc3ccnc4cc(Cl)ccc34)cc2)CC1c1ccc(Cl)cc1` (stereo not given), the growth is 0.514% (active).

As to `Cc1sc2nc(N3CCCCC3)[nH]c(=O)c2c1C`, the growth is 96.5% (inactive).

Take `Cc1ccc(N/N=C(/C(=O)c2ccc(Cl)cc2)c2nc(C)cc(=O)[nH]2)cc1`: the growth is 103% (inactive).
